Test results published in PubChem BioAssay (NCI).
This is part of a sample that, as a whole, favours compounds with a hit. Of some 83,000 tested, about 20% had one in any assay.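 The endpoint reported here, percent growth, reads 100 for growth as untreated, 0 for no net growth and -100 for all cells dead.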 Active and inactive are the calls of the source. Rule for the calls: active = growth percent below 10; inactive = the rest.

Assays:
Assay in all cases: NCI-60 one-dose screen, 48 h (100 = growth as untreated, 0 = no growth, -100 = all killed)
Details in all cases: 10 µM unless noted
SR leukemia = system: SR leukemia
RPMI-8226 leukemia = system: RPMI-8226 leukemia
OVCAR-8 ovarian = system: OVCAR-8 ovarian
OVCAR-4 ovarian = system: OVCAR-4 ovarian
SK-OV-3 ovarian = system: SK-OV-3 ovarian
IGROV1 ovarian = system: IGROV1 ovarian
OVCAR-3 ovarian = system: OVCAR-3 ovarian
HS 578T breast = system: HS 578T breast
NCI/ADR-RES ovarian = system: NCI/ADR-RES ovarian
T-47D breast = system: T-47D breast
BT-549 breast = system: BT-549 breast
MDA-MB-435 melanoma = system: MDA-MB-435 melanoma
SW-620 colon = system: SW-620 colon
MCF7 breast = system: MCF7 breast
HCT-116 colon = system: HCT-116 colon
HCC-2998 colon = system: HCC-2998 colon
KM12 colon = system: KM12 colon
OVCAR-5 ovarian = system: OVCAR-5 ovarian

Measured: growth

COc1ccc(-c2nc(C(Cl)Cl)nc3cc(-c4ccccc4)nn23)cc1
inactive: RPMI-8226 leukemia 14.9% | T-47D breast 45.8% | BT-549 breast 38.4% | MCF7 breast 29.3%
active: SR leukemia 4.09% | OVCAR-8 ovarian -34.3% | OVCAR-4 ovarian -15.3% | SK-OV-3 ovarian -29.7% | IGROV1 ovarian 2.02% | OVCAR-3 ovarian -33.9% | HS 578T breast -6.94% | NCI/ADR-RES ovarian 9.82% | MDA-MB-435 melanoma -30.3% | SW-620 colon -23.9% | HCT-116 colon 1.5% | HCC-2998 colon -37.8% | KM12 colon -2.28%

COc1ccc(-n2c(SCc3n[nH]c(=S)o3)nc3ccc(Cl)cc3c2=O)cc1
inactive: SR leukemia 103% | RPMI-8226 leukemia 101% | OVCAR-8 ovarian 101% | OVCAR-5 ovarian 89.7% | OVCAR-4 ovarian 99.3% | SK-OV-3 ovarian 97.7% | IGROV1 ovarian 95.8% | HS 578T breast 93.9% | NCI/ADR-RES ovarian 99.4% | T-47D breast 97.6% | BT-549 breast 115% | MDA-MB-435 melanoma 94.8% | SW-620 colon 97.8% | MCF7 breast 90.6% | HCT-116 colon 104% | HCC-2998 colon 101% | KM12 colon 98.6%

CC1(C)NCCC[C@]2(C)[C@H]3C/C(=N\O)C4[C@@H]5C[C@@](C)(CO)CC[C@]5(C)CC[C@@]4(C)[C@]3(C)CC[C@@H]12 (stereo not given in full)
inactive: SR leukemia 81.2% | RPMI-8226 leukemia 111% | OVCAR-8 ovarian 98.4% | OVCAR-4 ovarian 99.4% | SK-OV-3 ovarian 107% | IGROV1 ovarian 96.5% | OVCAR-3 ovarian 109% | HS 578T breast 98.6% | NCI/ADR-RES ovarian 98.1% | T-47D breast 85.3% | BT-549 breast 97.6% | MDA-MB-435 melanoma 111% | SW-620 colon 103% | MCF7 breast 86.9% | HCT-116 colon 86.3% | HCC-2998 colon 105% | KM12 colon 104%

C#C[C@]1(O)CC[C@H]2[C@@H]3CC=C4c5sc(-c6cccc(O)c6)nc5CC[C@]4(C)[C@H]3CC[C@@]21C
active: SR leukemia 4.31% | RPMI-8226 leukemia -33% | OVCAR-8 ovarian 9.55% | OVCAR-4 ovarian -47.4% | SK-OV-3 ovarian -18.2% | IGROV1 ovarian -3.36% | OVCAR-3 ovarian -65.3% | HS 578T breast -37.7% | NCI/ADR-RES ovarian -12.5% | T-47D breast 1.25% | BT-549 breast -22.8% | MDA-MB-435 melanoma -51.4% | SW-620 colon -52.8% | MCF7 breast -28% | HCT-116 colon -37.6% | HCC-2998 colon -24.8% | KM12 colon -28.9%

Cc1ccc(NC(=S)NNC(=S)Nc2ccc(C)cc2)cc1
inactive: SR leukemia 90% | RPMI-8226 leukemia 104% | OVCAR-8 ovarian 105% | OVCAR-4 ovarian 100% | SK-OV-3 ovarian 111% | IGROV1 ovarian 103% | OVCAR-3 ovarian 127% | HS 578T breast 110% | NCI/ADR-RES ovarian 104% | T-47D breast 101% | BT-549 breast 92.9% | MDA-MB-435 melanoma 102% | SW-620 colon 108% | MCF7 breast 91.1% | HCT-116 colon 106% | HCC-2998 colon 110% | KM12 colon 101%

CC(C)(C)c1ccc(C(=O)Nc2sc3c(c2C(N)=O)CC/C(=N\O)C3)cc1
active: SR leukemia 6.35% | RPMI-8226 leukemia -16.7% | T-47D breast 1.45% | MCF7 breast 5.51% | KM12 colon 6.97%
inactive: OVCAR-8 ovarian 15.8% | OVCAR-4 ovarian 10% | SK-OV-3 ovarian 35.1% | IGROV1 ovarian 27.6% | OVCAR-3 ovarian 12.6% | HS 578T breast 38.7% | NCI/ADR-RES ovarian 11.7% | BT-549 breast 16.2% | MDA-MB-435 melanoma 13.6% | SW-620 colon 17.6% | HCT-116 colon 10.5% | HCC-2998 colon 34.3%

COc1cc2c(cc1OC)C(Sc1ccc(F)cc1)c1c(nc(N)c(C#N)c1N)O2 (stereo not given)
active: SR leukemia 0.989% | RPMI-8226 leukemia -28% | OVCAR-8 ovarian -15% | OVCAR-4 ovarian -66.1% | SK-OV-3 ovarian -21.6% | IGROV1 ovarian -85.7% | OVCAR-3 ovarian -58.9% | HS 578T breast -4.38% | NCI/ADR-RES ovarian -46.4% | T-47D breast -28.1% | MDA-MB-435 melanoma -52.9% | SW-620 colon -16.7% | MCF7 breast -88.3% | HCT-116 colon -74.2% | HCC-2998 colon -86.1% | KM12 colon -62.9%
inactive: BT-549 breast 77.6%

CNC1CCc2c(sc(NC(=O)c3ccc(C(C)(C)C)cc3)c2C(N)=O)C1 (stereo not given)
inactive: OVCAR-8 ovarian 74.6% | OVCAR-4 ovarian 81.4% | SK-OV-3 ovarian 90.6% | IGROV1 ovarian 65.8% | OVCAR-3 ovarian 61.3% | HS 578T breast 57.3% | NCI/ADR-RES ovarian 78.2% | T-47D breast 53.6% | BT-549 breast 74.7% | MDA-MB-435 melanoma 45.2% | HCC-2998 colon 28.6% | KM12 colon 10%
active: SR leukemia 2.87% | RPMI-8226 leukemia -5.86% | SW-620 colon -53.5% | MCF7 breast -34.2% | HCT-116 colon 3.12%

COc1cc(Cn2cc3c(c2)-c2onc(CN4CCCC4)c2CC3)cc(OC)c1OC
inactive: SR leukemia 97.9% | RPMI-8226 leukemia 88% | OVCAR-5 ovarian 99% | OVCAR-4 ovarian 72.7% | SK-OV-3 ovarian 108% | IGROV1 ovarian 101% | OVCAR-3 ovarian 100% | HS 578T breast 97.7% | NCI/ADR-RES ovarian 94.9% | T-47D breast 76.1% | BT-549 breast 93.2% | MDA-MB-435 melanoma 96.4% | SW-620 colon 104% | MCF7 breast 80.6% | HCT-116 colon 95.9% | HCC-2998 colon 106% | KM12 colon 90.3%

CCc1cccc2c3c(sc12)C(c1ccc(OC)cc1)C(C#N)=C(/N=C/c1ccc(Cl)cc1)O3 (stereo not given)
inactive: RPMI-8226 leukemia 10.9% | OVCAR-8 ovarian 21.8% | OVCAR-5 ovarian 45.7% | OVCAR-4 ovarian 73.9% | SK-OV-3 ovarian 40.4% | IGROV1 ovarian 42.6% | T-47D breast 12.9% | BT-549 breast 29.8% | SW-620 colon 39.4% | MCF7 breast 19.3% | HCT-116 colon 13% | HCC-2998 colon 20% | KM12 colon 22.7%
active: SR leukemia 1.27% | HS 578T breast -7.21% | NCI/ADR-RES ovarian 0.0091% | MDA-MB-435 melanoma -47.2%

CS(=O)(=O)Nc1cc(-c2ccc3ncc(C#N)c(Nc4cccc(Cl)c4F)c3c2)cnc1Cl
active: SR leukemia 1.4% | RPMI-8226 leukemia -36.9% | SK-OV-3 ovarian -18.2% | IGROV1 ovarian -43.8% | OVCAR-3 ovarian -12.8% | HS 578T breast -26.6% | T-47D breast -8.48% | BT-549 breast -4.23% | MDA-MB-435 melanoma 3.99% | SW-620 colon 4.99% | MCF7 breast 3.98% | HCT-116 colon -14.8% | HCC-2998 colon -22.1% | KM12 colon 3.37%
inactive: OVCAR-8 ovarian 10.6% | OVCAR-4 ovarian 19.1% | NCI/ADR-RES ovarian 33.7%

c1n[nH]cc1-c1nc2ccc3[nH]ncc3c2c2c1CCCC2
inactive: RPMI-8226 leukemia 41.5% | OVCAR-8 ovarian 23.5% | OVCAR-5 ovarian 43.9% | OVCAR-4 ovarian 54.1% | IGROV1 ovarian 20.8% | NCI/ADR-RES ovarian 51.1% | T-47D breast 15.7% | HCC-2998 colon 33.5%
active: SR leukemia -9.78% | SK-OV-3 ovarian -19.6% | HS 578T breast -4.89% | BT-549 breast -18.9% | MDA-MB-435 melanoma 1.93% | SW-620 colon 6.24% | MCF7 breast 3.93% | HCT-116 colon -3.08% | KM12 colon 5.28%

COC(=O)c1[nH]nc2c1C1(C(=O)N(C)c3ccccc31)C(C#N)=C(N)O2 (stereo not given)
inactive: SR leukemia 113% | RPMI-8226 leukemia 104% | OVCAR-8 ovarian 102% | OVCAR-4 ovarian 97.7% | SK-OV-3 ovarian 98.3% | IGROV1 ovarian 105% | HS 578T breast 99.7% | NCI/ADR-RES ovarian 99.7% | T-47D breast 108% | BT-549 breast 133% | MDA-MB-435 melanoma 99.9% | SW-620 colon 93% | MCF7 breast 89.6% | HCT-116 colon 101% | HCC-2998 colon 104% | KM12 colon 103%

NS(=O)(=O)c1ccc(-n2cc(-c3cccc(NC(=O)c4ccc(N5CCOCC5)c(C(F)(F)F)c4)c3)nn2)cc1
active: SR leukemia 4.3% | T-47D breast 4.61%
inactive: RPMI-8226 leukemia 10.2% | OVCAR-8 ovarian 42.7% | OVCAR-5 ovarian 67.8% | OVCAR-4 ovarian 15% | SK-OV-3 ovarian 69.9% | IGROV1 ovarian 40.3% | HS 578T breast 48.9% | NCI/ADR-RES ovarian 82.4% | BT-549 breast 73.2% | MDA-MB-435 melanoma 62.9% | SW-620 colon 64.5% | MCF7 breast 36.9% | HCT-116 colon 32.5% | HCC-2998 colon 66% | KM12 colon 25.8%

COc1ccccc1-n1cc(C#N)c(N)c1C(=O)c1ccc(Br)cc1
inactive: SR leukemia 40.3% | RPMI-8226 leukemia 92.4% | OVCAR-8 ovarian 90.7% | OVCAR-4 ovarian 96.8% | SK-OV-3 ovarian 88.7% | IGROV1 ovarian 67.8% | OVCAR-3 ovarian 73.3% | HS 578T breast 78.4% | NCI/ADR-RES ovarian 42.6% | T-47D breast 60% | BT-549 breast 88.9% | SW-620 colon 38.7% | MCF7 breast 33.5% | HCT-116 colon 58.8% | HCC-2998 colon 71% | KM12 colon 39.3%
active: MDA-MB-435 melanoma 3.09%

O=C1Nc2ccccc2/C1=C/c1ccc(COCC2CO2)n1-c1ccc(O)cc1 (stereo not given)
inactive: SR leukemia 100% | RPMI-8226 leukemia 95.7% | OVCAR-8 ovarian 101% | OVCAR-4 ovarian 101% | SK-OV-3 ovarian 114% | IGROV1 ovarian 104% | OVCAR-3 ovarian 111% | HS 578T breast 104% | NCI/ADR-RES ovarian 106% | T-47D breast 91.4% | BT-549 breast 106% | MDA-MB-435 melanoma 103% | SW-620 colon 96.2% | MCF7 breast 84.6% | HCT-116 colon 99.2% | HCC-2998 colon 108% | KM12 colon 17.8%

CCO/C=N/C1=C(C#N)C(c2ccc(OC)cc2)c2sc3c(CC)cccc3c2O1 (stereo not given)
inactive: SR leukemia 20.1% | RPMI-8226 leukemia 12.7% | OVCAR-8 ovarian 42.9% | OVCAR-4 ovarian 65% | SK-OV-3 ovarian 66.6% | IGROV1 ovarian 38.4% | HS 578T breast 18.2% | NCI/ADR-RES ovarian 10.3% | T-47D breast 35.8% | BT-549 breast 63% | SW-620 colon 35.3% | MCF7 breast 24.6% | HCT-116 colon 24.1% | HCC-2998 colon 44.3% | KM12 colon 18.9%
active: OVCAR-3 ovarian -28.8% | MDA-MB-435 melanoma -39.2%

COc1cc(/C=N/NC(=O)c2cn(C3CC3)c3c(OC)c(N4CC5CCCNC5C4)c(F)cc3c2=O)ccc1O (stereo not given)
inactive: OVCAR-8 ovarian 74.2% | SK-OV-3 ovarian 119% | IGROV1 ovarian 16.4% | HS 578T breast 107% | NCI/ADR-RES ovarian 98.5% | BT-549 breast 107% | MDA-MB-435 melanoma 95.3% | HCC-2998 colon 14.8% | KM12 colon 69.2%
active: SR leukemia -13.4% | RPMI-8226 leukemia -25% | OVCAR-4 ovarian -52.8% | OVCAR-3 ovarian -73% | T-47D breast -30.4% | SW-620 colon 0.437% | MCF7 breast -27.7% | HCT-116 colon -59.1%
